Screening results: PubChem, National Center for Advancing Translational Sciences (NCATS)
A selection: hits, their analogues and other compounds. The true share with any hit is near 7.9%.
MCF10A rerep = induces DNA re-replication in MCF 10a normal breast cells; MCF 10A DNA re-replication, Hoechst nuclear intensity, 48 h; Potency, µM (highest dose often 46.1 µM), inactives show top-dose activity, positive = re-replication, usual class: activators; 2.9% of 350,000 active; AID 624296; further: % of control where 0% means no effect; nearly all actives have a fitted effect of over 50% in size
KB-3-1 cytotox = kills parental KB-3-1 adenocarcinoma cells | KB-3-1 viability, CellTiter-Glo ATP luminescence, 72 h | Potency, µM (doses to about 46.1 µM), hits mostly cytotoxic | 1.4% of 400,000 active | AID 1347075; further: on the % scale 0 is the no-effect control and ±100 the full control effect; nearly all actives have a fitted effect of over 60% in size
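Multi-concentration cytotoxicity screen in KB-3-1 cells grown in DMEM lacking phenol red with 10% FBS. After 72 h at 37 °C with compound, ATP-dependent luminescence was recorded.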
KB-V1 MDR tox = KB-V1 MDR subline cytotoxicity | KB-V1 MDR cells viability, CellTiter-Glo, 72 h | Potency, µM (series often up to 46.1 µM), most hits filed as cytotoxic | 3.4% of 400,000 active | AID 1347076; further: on the % scale 0 is the no-effect control and ±100 the full control effect; nearly all actives have a fitted effect of over 60% in size
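KB-V1, DMEM (no phenol red) + 10% FBS; cpd pin-transferred, titration series; 72 h, 37 degrees C; CellTiter-Glo, luminescence. Data normalized, curve-fit.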
HT1080NT lethal = kills 2HG-producing HT-1080-NT fibrosarcoma cells; HT-1080-NT fibrosarcoma viability, CellTiter-Glo ATP luminescence, 48 h; 1.6% of 360,000 active; Potency, µM (doses to about 46.1 µM), for inactives: at the highest dose activity, negative = less viability, usual class: cytotoxic; AID 686970;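 further: NT is the 2HG producing partner of a matched IDH1 knockdown line; 0% = DMSO-treated cells and -100% = media-only wells without cells; nearly all actives have a fitted effect of over 55% in size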
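HT-1080-NT; 750 cells/well; 5% FBS RPMI; 48 h compound, 37 degrees C; CellTiter-Glo luminescence; curve fitting and curve-class assignment.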
HT1080 IDH1KD tx = toxicity to HT-1080 IDH1 knockdown cells (counter line); HT-1080 IDH1 knockdown viability, ATP luminescence, 48 h; Potency, µM (titrated, usually from 46.1 µM), for inactives: at the top dose activity, negative = toxicity, actives largely listed as cytotoxic; 2% of 360,000 active; AID 686971;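 further: 0% = DMSO wells and -100% = cell-free medium wells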
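In this qHTS, HT-1080 cells depleted of IDH1 are exposed for 48 h at 37 °C to compound titrations. Toxicity is scored from CellTiter-Glo luminescence, with DMSO as full viability and medium alone as none.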
SW480 rerep = DNA re-replication induction in SW480 cells; SW480 DNA re-replication, Hoechst DNA content imaging, 48 h; Potency, µM (titrated, usually from 46.1 µM), without a hit: top-dose re-replication activation, usual class: activators; 1.8% of 340,000 active; further: % of control where 0% means no effect; nearly all actives have a fitted effect of over 55% in size
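Image-based DNA-content assay: after two days of treatment, nuclei were labelled with the DNA dye Hoechst and imaged, and hits were compounds raising the count of nuclei showing high fluorescence intensity.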
Active calls of the source: *; i = inactive; ? = inconclusive; nt = no result given; ! = a repeat was not active. The call rests on the fitted dose curve; in most records, active means well fitted curve in the direction sought with a large enough effect; inconclusive means small, poorly fitted or top-dose-only effect, or another doubt; inactive means no such curve, though single readings can be large; an effect the other way counts as inactive or inconclusive. Potency means the concentration at half of the fitted maximal effect.

SMILES	MCF10A rerep	KB-3-1 cytotox	KB-V1 MDR tox	HT1080NT lethal	HT1080 IDH1KD tx	SW480 rerep
O=C(NCc1ccccc1)c1c(Cl)nc(Cl)c(Cl)c1Cl	18µM*	16µM*	i	10µM*	7.3µM*	6.5µM*
Cc1cc(Nc2ccccc2)c2c([N+](=O)[O-])c(C)cc(C)c2n1	20%	?	21µM*	1%	-17%	-6%
CCN1C(=O)c2cccc3c(S(=O)(=O)Nc4ccc(O)c(C(=O)O)c4)ccc1c23	6%	i	i	8%	25%	0%
Cc1ccccc1NC(=O)Cc1nc(COC(=O)c2ccc(S(C)(=O)=O)c([N+](=O)[O-])c2)cs1	3.7µM*	?	i	?	16µM*	13%
Nc1nc(-c2ccc(Br)s2)c(Br)s1	21µM*	i	i	-25%	-23%	15%
COc1ccc(S(=O)(=O)N2CCCCCC2)cc1C(=O)N(C)CC(=O)Nc1ccc(Cl)c(Cl)c1	-13%	i	i	-29%	-21%	-24%
O=C(Cn1ccc(C(F)(F)F)n1)N=Nc1c(O)[nH]c2ccccc12	0%	i	i	-21%	-8%	2%
CCOC(=O)C1(CCc2ccccc2)CCN(C(=O)c2occc2C)CC1	-12%	i	?	6%	3%	1.6µM*
CC(=O)C1=C(C)NC(SCC(N)=O)=C(C#N)C1c1cccnc1 (centres undefined)	21µM*	i	i	2%	1%	-2%
O=C(N/C(=C/C=C/c1ccccc1)C(=O)N1CCCCC1)c1ccc([N+](=O)[O-])cc1	0.58µM*	i	i	-1%	-1%	-30%
Cc1c(C(=O)Nc2cccnc2)oc2ccc(Br)cc12	?	8.2µM*	3.3µM*	?	?	?
Cc1cc(N2CCN(c3nc4ccccc4s3)CC2)n2ncnc2n1	17%	2.6µM*	1µM*	?	?	-13%
Cc1cccc(C2CC(=O)Nc3cc4c(cc32)OCO4)c1 (centres undefined)	nt	?	i	nt	nt	nt
CCN(C(=O)c1cnc2ccc(C)cn2c1=O)c1ccccc1	nt	i	?	nt	nt	nt
COc1cccc(C(O)c2nc(-c3cc(F)cc(F)c3)cs2)c1 (centres undefined)	nt	i	i	0%	-1%	nt
COc1ccc(N(C)C2=NS(=O)(=O)c3ccccc32)cc1	5.8µM*	?	i	12µM*	23µM*	2.6µM*
Cc1ccccc1-n1c(=O)c2c3c(sc2n2cnnc12)CCCC3	nt	i	i	nt	nt	nt
CCc1ccc2oc(C(=O)NCCc3ccc(OC)c(OC)c3)cc(=O)c2c1	nt	16µM*	5.2µM*	nt	nt	nt
O=C(Nc1cnn(Cc2ccc(F)cc2)c1)C(c1ccccc1)c1ccccc1	0%	?	5.2µM*	?	?	-104%
CCc1ccccc1NC(=O)Cc1ccc(-n2c(C)nc3cccnc32)cc1	nt	i	i	nt	nt	nt
CCCN(C)C[C@@H]1OCCCC[C@@H](C)Oc2ccc(NC(=O)c3ccccc3)cc2C(=O)N([C@H](C)CO)C[C@@H]1C	nt	4.6µM*	i	?	?	nt
CC(C)(C)C1CCc2nc(NC(=O)c3cccc(Cl)c3)sc2C1 (centres undefined)	nt	i	i	nt	nt	nt
COc1c(C)cc(Br)cc1C(=O)O	-8%	i	?	2%	1%	-5%
Cc1c(Br)c([N+](=O)[O-])nn1CCCC(=O)Nc1sc2c(c1C(N)=O)CCC(C)C2 (centres undefined)	-25%	?	8.2µM*	2%	-3%	-54%
O=C(C[N+]1(CC(O)c2ccccc2)CCCCC1)c1ccccc1 (centres undefined)	nt	i	i	nt	nt	nt
